Assay outcomes as filed in PubChem BioAssay.
APOBEC3G inh: APOBEC3G DNA deaminase inhibitors, primary screen, biochemical, fluorescence, single-stranded DNA substrate, uHTS; 0.28% of 330,000 active; inhibition, % at 20 µM; recombinant A3G, ssDNA deamination FAM/TAMRA fluorescence; DNA dC->dU-editing enzyme APOBEC-3G (Homo sapiens), Q9HC16;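 active = inhibition of at least 40% at 20 µM, with no more than 30% in the related APOBEC3A deaminase screen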;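 note: plate controls were DMSO wells with A3G for no effect and wells lacking A3G enzyme for full effect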
Target sequence (Q9HC16 whole entry, looked up): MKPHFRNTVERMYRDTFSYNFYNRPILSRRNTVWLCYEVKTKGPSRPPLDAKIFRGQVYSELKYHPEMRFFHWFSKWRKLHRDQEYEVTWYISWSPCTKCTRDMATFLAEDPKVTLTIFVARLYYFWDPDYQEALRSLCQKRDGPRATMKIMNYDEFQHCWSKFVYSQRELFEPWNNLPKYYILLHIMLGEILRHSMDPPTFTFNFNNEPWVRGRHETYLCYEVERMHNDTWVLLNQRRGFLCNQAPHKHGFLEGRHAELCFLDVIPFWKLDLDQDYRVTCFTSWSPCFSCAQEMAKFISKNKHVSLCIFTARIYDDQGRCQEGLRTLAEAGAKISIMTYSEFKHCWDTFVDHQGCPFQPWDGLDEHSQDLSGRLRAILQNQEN
VLA-4 inh: inhibition in human VLA-4 binding assay, primary screen, VLA-4 allosteric modulator project, MLPCN library, flow cytometry, VLA-4 expressing cells; Integrin alpha-4 (Homo sapiens), P13612; ligand binding flow cytometry; inhibition, % (about 7 µM as worked out from the volumes in the protocol); 0.2% of 330,000 active; AID 2557, 2010; in the data active = inhibition above about 50%
APOBEC3A inh: APOBEC3A ssDNA deaminase inhibitors, primary screen, selectivity assay for APOBEC3G inhibitor project, biochemical, FAM/TAMRA oligo cleavage fluorescence. recombinant A3A, FAM/TAMRA ssDNA deamination fluorescence. inhibition, % at 20 µM. 0.41% of 330,000 active;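 active = at least 40% inhibition at 20 µM here, with at most 30% in a related deaminase screen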;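 note: plate controls were A3A with DMSO for no effect and wells lacking A3A enzyme for full effect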
Target sequence (P31941 whole entry, looked up): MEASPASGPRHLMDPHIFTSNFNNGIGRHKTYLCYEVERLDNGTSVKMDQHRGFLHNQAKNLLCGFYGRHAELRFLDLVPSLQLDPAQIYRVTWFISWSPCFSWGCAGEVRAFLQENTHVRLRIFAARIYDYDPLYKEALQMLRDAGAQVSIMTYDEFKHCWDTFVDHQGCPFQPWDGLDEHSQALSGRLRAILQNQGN
GRK2 aptamer HTS: compounds blocking aptamer binding on GRK2 – biochemical, human GRK2, bead flow cytometry, HTS, primary screen; 0.59% of 330,000 active; FAM-aptamer displacement from GRK2; Beta-adrenergic receptor kinase 1 (Homo sapiens), P25098; AID 488847, 2010; inhibition of aptamer binding, % at 10 µM;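 active = inhibition of aptamer binding above 40%, roughly 3 SD of noise, on plates passing a quality check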;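 note: median bead fluorescence of bound FAM aptamer so fluorescent compounds give negative values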
GRK2 CP1: GRK2 aptamer-displacing inhibitors, retest, confirmation, biochemical, cherry pick 1, bead flow cytometry; shares compounds with GRK2 aptamer HTS; AID 504451, 2011; bead-bound GRK2, FAM-aptamer displacement; aptamer displacement, % at 10 µM; 4% of 2,000 active;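 active = aptamer displacement above 40%, near three times the noise of non-fluorescent compounds, on plates passing quality checks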;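 note: negative values mostly reflect intrinsic compound fluorescence rather than true enhancement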
FAM quench CP1: quenches fluorescent RNA aptamer, GRK2 hit artifact; 2,000 tested, under 10 active; fluorescence response (% of DMSO), % at 10 µM; shares compounds with GRK2 aptamer HTS; Carboxyfluorescein RNA aptamer on beads, flow cytometry quenching; hits give low values; AID 504580;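 active = compounds that quench the bead-bound fluorescent RNA probe, cutting fluorescence to under half of the solvent control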;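 note: counterscreen run without GRK2 so only probe quenching by compound is measured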
GRK2 CP2: GRK2 aptamer-displacing inhibitors, hit retest, confirmation, biochemical, cherry pick 2, bead flow cytometry; AID 504782, 2011; shares compounds with GRK2 aptamer HTS; 360 tested, under 10 active; inhibition of aptamer binding, % at 10 µM; bead-bound GRK2, FAM-aptamer displacement;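 active = inhibition of aptamer binding above 40%, about triple the noise seen with nonglowing compounds, on plates passing quality control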;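 note: negative values mostly come from compounds that fluoresce themselves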
FAM quench CP2: counter-screen for GRK2 binding hits: quenchers of fluorescent RNA aptamer | carboxyfluorescein RNA aptamer beads, flow cytometry quenching; hits give low values | shares compounds with GRK2 aptamer HTS | fluorescence response vs DMSO, % at 10 µM | 360 tested, under 10 active;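 active = response vs DMSO under 50%, meaning signal dropped by over half, treated as fluorescence quencher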;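 note: labelled aptamer on streptavidin beads without GRK2 as a quench counter-screen; 100% = bead fluorescence of DMSO wells and lower means quenching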
* hit, by the source's call; · = no result shown. Compounds with a hit are over-represented: about 1.4% of the library has one in this group of screens.

SMILES	APOBEC3G inh	VLA-4 inh	APOBEC3A inh	GRK2 aptamer HTS	GRK2 CP1	FAM quench CP1	others
Cc1ccc(NC(=O)CCn2c(=O)[nH]c3ccsc3c2=O)cc1	-6.6	-6.4	1.0	0.0	·	·
Cn1c(=O)n(C)c2cc(NC(=O)COc3ccc(F)cc3F)ccc21	-1.8	8.5	0.1	3.0	·	·
CC(=O)C(Sc1nc(N(C)C)nc(N(C)C)n1)C(=O)Nc1ccccc1 (stereo not drawn)	-4.3	-2.1	-1.2	0.0	·	·
CCOc1cc(C)c(S(=O)(=O)Nc2ccc(Cl)cn2)cc1C	-3.3	-0.5	3.1	46.0*	·	·	GRK2 CP2=-0.7;FAM quench CP2=101.0
CCOC(=O)c1c(-c2cccs2)csc1NC(=O)CSc1ncn[nH]1	-5.7	0.0	-6.9	90.0*	0.3	100.2
CCOc1ccc(-c2cn[nH]c2N)cc1	-8.7	-4.9	2.2	4.0	·	·
CCN(C(=O)COC(=O)c1cc(=O)[nH]c2ccccc12)C1CCS(=O)(=O)C1 (stereo not drawn)	-2.3	1.1	-6.5	49.0*	-15.6	95.4
Cc1ccc(CS(=O)Cc2ccc(C(=O)N3CCN(c4ccc(F)cc4)CC3)o2)cc1 (stereo not drawn)	-4.2	24.9	-5.2	0.0	·	·
COc1ccc2c3c(cccc13)OC2=O	-1.4	-1.0	6.1	4.0	·	·
Cc1cc(Br)ccc1NC(=O)CN(C)C(=O)c1ccc(-n2cncn2)c([N+](=O)[O-])c1	-2.6	18.6	22.6	0.0	·	·
CCc1cccc2c(C(=O)CSc3nnc(-c4ccncc4)n3C)c[nH]c12	-11.4	-1.0	-6.9	0.0	·	·
Cc1ccc(F)c(C2C3C=CCC(c4cccc(-c5ccc(N(C)C)cc5)c4)C3C(=O)N2Cc2ccccc2)c1 (stereo not drawn)	-12.2	6.4	-1.5	0.0	4.8	96.0
COc1ccc(C(=O)C2CCCN(Cc3nc4ccccc4nc3C)C2)cc1OC (stereo not drawn)	-5.3	-3.0	2.9	0.0	·	·
O=C1C2C(c3cccc(/C=C/c4ccccc4)c3)CC=CC2C(c2ccc(C(F)(F)F)cc2)N1Cc1ccccc1 (stereo not drawn)	-3.0	17.4	-0.4	0.0	0.1	103.3
O=C(NCC1CCCO1)C1CCCN(Cc2cnn(-c3ccccc3)c2-n2cccc2)C1 (stereo not drawn)	-5.2	14.5	-2.5	0.0	-7.0	97.7
Cc1ccc(C(=O)Nc2cccc(C(=O)NCc3ccccc3)c2)cc1	-1.2	13.5	0.3	0.0	1.6	101.7
CC(C)Cc1nnc(NC(=O)CCS(=O)(=O)c2ccc(Cl)cc2)s1	-2.8	-4.4	-2.6	0.0	-5.3	96.4
COc1cc(C2Nc3ccccc3C(=O)N2c2ccccc2OC)ccc1O (stereo not drawn)	-2.9	-3.0	-1.5	0.0	·	·
Cc1cc(CNC(=O)CC2C(=O)NCCN2Cc2ccc(-c3ccccc3)cc2)nn1C (stereo not drawn)	10.0	3.6	3.0	3.0	-15.2	95.9
O=c1c2c3c(sc2nc(NCCO)n1CCc1ccccc1)CCCCC3	0.7	5.2	-0.5	90.0*	-4.2	93.7
CCOc1ccc(Nc2n[nH]c(=S)s2)cc1	33.6	21.6	9.4	0.0	·	·
COc1ccc(OC)c(NC(=O)CSc2nc3c(c(=O)n(C)c(=O)n3C)n2C)c1	-3.4	12.9	0.0	74.0*	-3.3	92.9
COCCNC(=O)C(c1ccc(C)o1)N(Cc1ccc(OC)cc1)C(=O)Cn1nnc2ccccc21 (stereo not drawn)	2.2	-12.5	3.3	44.0*	-4.4	91.2
CCc1ccccc1NC(=O)CCS(=O)(=O)c1ccc2c(c1)CCCN2C(C)=O	-4.1	4.9	-3.2	61.0*	1.1	99.9	GRK2 CP2=17.2;FAM quench CP2=100.0
Cc1cc2oc(C(=O)Nc3c(C)n(C)n(-c4ccccc4)c3=O)c(C)c2cc1C	-7.0	15.9	-3.8	0.0	·	·
SMILES	APOBEC3G inh	VLA-4 inh	APOBEC3A inh	GRK2 aptamer HTS	GRK2 CP1	FAM quench CP1	others
CCCCCC(=O)Nc1nnc(CCc2ccccc2)s1	-7.1	9.9	0.5	·	·	·
S=c1[nH]c2ccccc2n1CCOc1ccccc1	10.3	-1.7	-6.9	1.0	·	·
COc1ccccc1C1c2[nH]c3ccccc3c2C[C@H]2C(=O)N(C3CCN(Cc4ccccc4)CC3)CC(=O)N12 (stereo partly drawn)	-6.0	-17.2	-2.3	0.0	-28.6	97.4
O=C(COC(=O)c1cccc(Cl)c1)Nc1cccc(S(=O)(=O)NC2=NCCC2)c1	-3.2	-2.9	-5.1	0.0	-0.5	93.8
COc1ccc2c(c1)CCc1c(C(=O)NCCCn3ccnc3)noc1-2	1.0	19.1	-1.0	51.0*	-6.3	98.1
O=C(CN1C(=O)NC(Cc2ccccc2)C1=O)Nc1ccccc1F (stereo not drawn)	-2.8	39.7	-2.2	44.0*	·	·	GRK2 CP2=26.0;FAM quench CP2=100.0
CC(C)(C)NC(=O)CSc1nnnn1C(C)(C)C	-7.3	-0.5	-5.4	1.0	·	·
COc1ccc2nc(NC(=O)CSc3nnnn3C3CCCCC3)sc2c1	-3.8	12.5	-0.7	51.0*	-2.9	101.0
CCCCC(=O)Nc1nnc(CCc2ccccc2)s1	0.6	12.3	0.9	99.0*	0.0	97.1
Cc1ccc(S(=O)(=O)N2CCOCC2)cc1C(=O)N(Cc1nnc(-c2ccccc2Cl)o1)C1CC1	-7.4	11.8	-1.3	44.0*	·	·	GRK2 CP2=-1.8;FAM quench CP2=100.0
O=C(N/N=C/c1cccnc1)c1cc(-c2ccc(Cl)cc2)nc2ccccc12	-1.6	30.1	-0.8	2.0	·	·
O=C(NCC1CCCN(C(=O)NCc2ccccc2)C1)c1ccc2c(c1)OCO2 (stereo not drawn)	-12.2	2.1	-4.7	0.0	-0.5	92.7
COc1ccc(CCNC(=O)CS(=O)(=O)Cc2nc(-c3ccccc3Cl)oc2C)cc1OC	-14.0	6.9	-4.9	66.0*	1.0	95.8	GRK2 CP2=-20.7;FAM quench CP2=103.0
O=C(NCCOc1nc(N2CCOCC2)nc(N2CCOCC2)n1)Nc1ccccc1	0.1	1.6	0.4	46.0*	0.4	97.5
Cc1nc2c(Br)c3nc(C(F)(F)F)[nH]c3c(Br)c2[nH]1	-3.0	8.6	-5.1	0.0	·	·
